# System: WNK1
# Conditions: concentration: 1 μM, replicates: in singlicate; n = 1
# 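Note: KINOMEscan kinase panel screen.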
row,Structure (SMILES),%Inh
1,Cn1cnc2c(N)ncnc21 [SKF-97623],0%
2,Cl.Cl.Cl.N#Cc1ccc(CCNc2nccc(-c3cccc(CN4CCNCC4)c3)n2)cc1 [GSK2137462],0%
3,O=C1NC(=O)C(c2ccc(Cl)cc2)=C1Nc1ccc(O)cc1 [SB-340867],0%
4,CC[C@@H]1CO[C@H](C(=O)Nc2ccccc2)CN1c1cc(-c2ccc3c(N)n[nH]c3c2)nc(NC)n1 [GSK2376236],4%
5,Cc1c(Cn2c3ccccc3n3c(=O)cc(N4CCOCC4)nc23)cccc1C(F)(F)F [GSK2306394],2%
6,CSc1ccc(-c2nc3n(c2-c2ccncc2)CCC3)cc1 [SKF-105561],24%
7,Cc1ccc(-c2nc(Nc3ccncc3)c3ccccc3n2)s1 [GSK189015],0%
8,Cc1ccc(NC(=O)Nc2ccc(Cl)cc2)cc1-c1ccc(C(=O)Nc2ccncc2)cc1 [GSK1398472],7%
9,CC(C)c1ccc(O)cc1Nc1ccnc2ccc(C(F)(F)F)cc12 [GW482059],1%
10,CC(C)c1cc(-c2ccc3c(N)n[nH]c3c2)nc(N)n1 [GSK2250882],0%
11,Fc1ccc(-c2nc3n(c2-c2ccncc2)CCS3)cc1 [GI98581],0%
12,Cc1cccc2c(-c3ccncn3)c(-c3ccc(F)cc3)nn12 [GW515532],16%
13,COc1cccc(NC(=O)Nc2ccc(C)c(-c3ccc(C(=O)Nc4ccncc4)cc3)c2)c1 [GSK1398474],0%
14,CNC(=O)c1ccc(C)c(-n2c(C)cc(OCc3ccc(F)cc3F)c(Br)c2=O)c1,0%
15,Cc1ccc(NC(=O)c2ccc(Cl)cc2)cc1-c1ccc(C(=O)Nc2ccncc2)cc1 [GSK1398467],0%
16,O=C(Nc1n[nH]c2nc(-c3cccs3)c(Br)cc12)C1CCCC1 [SB-743341],0%
17,COc1ccc2cc(-c3nc(-c4ccccc4C(C)C)[nH]c3-c3ccncc3)ccc2c1 [SB-660566],10%
18,COc1cc2ncnc(Nc3cccc(Br)c3)c2cc1OC.Cl [GI230329],0%
19,O=c1cc(N2CCOCC2)nc2n(Cc3cccc(Cl)c3Cl)c3ccccc3n12 [GSK2299009],6%

row,Structure (SMILES),%Inh
1,CC(=O)c1c(C)c2cnc(Nc3ccn(C)n3)nc2n(C2CCCC2)c1=O,0%
2,CN1c2ccc(-c3ccc(C(N)=O)cc3)cc2-c2[nH]ncc2S1(=O)=O,6%
3,COc1ccc(Nc2nccc(NCCNC(=O)Nc3cc(C)ccc3C)n2)cc1 [GSK1379899],0%
4,Nc1cccc(-c2ccc3c(N)n[nH]c3c2)n1 [GSK2192730],23%
5,CNc1nc(-c2ccc3c(N)n[nH]c3c2)cc(N2C[C@@H](C(=O)Nc3ccccc3)CC[C@H]2C)n1 [GSK2298859],0%
6,Cc1ccc(NC(=O)Nc2ccccc2F)cc1-c1ccc(C(=O)Nc2ccncc2)cc1 [GSK1398477],2%
7,c1ccc(-c2ccnc3[nH]ccc23)cc1 [SB-693578],0%
8,O=C(Nc1n[nH]c2nc(-c3cccs3)c(Br)cc12)C1CC1 [SB-735297],0%
9,Cn1cncc1C(=O)NC1CCN(c2ccnc(Nc3ccc(F)cc3)n2)C1 (stereo not shown) [GSK1379717],12%
10,COc1ccc(Nc2nccc(N3CCC(NC(=O)C(C)c4ccc(Cl)cc4)CC3)n2)cc1 (stereo not shown) [GSK1379812],0%
11,CCc1ccc(-c2ccc3c(c2)-c2n[nH]cc2S(=O)(=O)N3C)cc1,23%
12,CS(=O)(=O)CCNCc1nc(-c2ccc3ncnc(Nc4ccc(OCc5ccccc5)c(Cl)c4)c3c2)cs1.Cl [GW582764],6%
13,Cc1ccc(NC(=O)Nc2ccc(Cl)c(C(F)(F)F)c2)cc1-c1ccc(C(=O)Nc2ccncc2)cc1 [GSK1398470],0%
14,Fc1ccc(-c2nn3cccc(F)c3c2-c2ccncc2)cc1 [GW475620],5%
15,CNc1nc(-c2ccc3c(N)n[nH]c3c2)cc(N2C[C@@H](C(=O)NC3CCCCC3)OC[C@H]2C)n1 [GSK2375584],5%
16,Cn1cncc1-c1cc2c(Nc3ccc(OCc4ccccc4)cc3)ncnc2cn1 [GW281179],7%
17,Fc1ccc(-c2nc[nH]c2-c2ccncc2)cc1 [SB-217360],11%
18,COc1cccc(C2=C(Nc3cc(Cl)c(O)c(Cl)c3)C(=O)NC2=O)c1 [SB-390767],20%
